# Apoferritin bind: qHTS Assay for Identification of Novel General Anesthetics. Ferritin light chain (Equus caballus), P02791. AID 485281, 2010. Potency, µM (titrated, usually from 77.5 µM), hits mostly inhibitors. 350,000 compounds, 0.074% hits. apoferritin/1-aminoanthracene competitive binding, fluorescence; further: nearly all actives have a fitted effect of over 20% in size
# Target sequence (P02791 2-175 limits assumed): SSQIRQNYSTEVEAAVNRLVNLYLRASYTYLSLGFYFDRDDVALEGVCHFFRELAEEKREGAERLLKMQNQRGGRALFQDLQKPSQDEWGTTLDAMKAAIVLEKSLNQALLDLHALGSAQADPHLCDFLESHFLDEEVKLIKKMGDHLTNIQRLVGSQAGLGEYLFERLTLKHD
#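 Horse-spleen apoferritin (10 uM) was mixed with 50% saturated 1-aminoanthracene in PBS, exposed to compounds for 10 min at room temperature, and read for fluorescence (ex 380 nm, em 535 nm). Competitive displacement was fitted with a four-parameter Hill equation.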
# A549 tox: Nrf2 qHTS screen for inhibitors: counterscreen for cytotoxicity; Potency, µM (highest dose often 46 µM), actives largely listed as inhibitors; A549 ARE-Fluc cells, CellTiter-Fluor viability, 18-24 h; 390,000 compounds, 0.16% hits
#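 Cytotoxicity counterscreen: CellTiter-Fluor fluorescence was measured in A549 ARE_Fluc cells after 18-24 h of compound exposure in a concentration series. The subsequent BugLite luminescent read reports ARE-luciferase activity.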
# mIDH1 inhibitor: qHTS for Inhibitors of mutant isocitrate dehydrogenase 1 (IDH1): qHTS; Isocitrate dehydrogenase [NADP] cytoplasmic (Homo sapiens), O75874; IDH1-R132H enzyme, NADPH consumption, diaphorase/resazurin fluorescence; Potency, µM (series often up to 76.6 µM), actives largely listed as inhibitors; 390,000 compounds, 0.093% hits; AID 602179, 2012; further: nearly all actives have a fitted effect of over 65% in size
# Target sequence (O75874 whole entry R132H, stated change not applied): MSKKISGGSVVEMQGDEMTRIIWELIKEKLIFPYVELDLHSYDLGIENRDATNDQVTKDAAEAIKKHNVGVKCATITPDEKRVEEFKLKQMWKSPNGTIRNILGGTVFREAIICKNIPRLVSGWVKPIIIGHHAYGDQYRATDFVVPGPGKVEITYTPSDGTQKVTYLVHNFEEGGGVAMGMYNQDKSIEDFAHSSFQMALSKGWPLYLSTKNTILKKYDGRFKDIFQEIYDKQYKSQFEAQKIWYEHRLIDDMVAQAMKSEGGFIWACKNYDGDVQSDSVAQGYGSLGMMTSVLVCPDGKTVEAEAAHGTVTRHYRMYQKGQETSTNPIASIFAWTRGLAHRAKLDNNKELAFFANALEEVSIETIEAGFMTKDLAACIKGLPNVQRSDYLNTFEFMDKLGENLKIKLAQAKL
#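 IDH1-R132H (0.5 ug/mL dispensed) in pH 7.5 Tris buffer was preincubated 30 min with compound, then given a substrate mix of 0.016 mM NADPH and 2 mM alpha-KG for 80 min at room temperature; remaining NADPH was read by diaphorase/resazurin fluorescence.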
# Giardia killer: Small Molecules that selectively kill Giardia lamblia: qHTS. activity change, % at 7.66 µM, hits read low. Giardia lamblia trophozoite viability. 340,000 compounds, 0.15% hits; in the data active means activity change below about -80%; inconclusive means between about -30% and that limit;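 further: parasites exposed to compound for two days anaerobically before the ATP read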
#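 Each well holds 100 Giardia trophozoites and compound. After two days (48 hrs) at 37 deg C in anaerobic conditions, ATP is quantified by luminescence.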
# Nrf2 activator: qHTS of Nrf2 Activators | AREc32 ARE-luciferase reporter (MCF7-derived line), luminescence, 24 h | Potency, µM (highest dose often 46.1 µM), hits mostly activators | 410,000 compounds, 0.31% hits | AID 624171, 2012; further: nearly all actives have a fitted effect of over 65% in size
#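 Nrf2 activation is followed as ARE-luciferase induction in the AREc32 line after one day of compound treatment; luminescence is read with Steady-Glo.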
# Nrf2 block: Nrf2 qHTS screen for inhibitors; A549 ARE-Fluc reporter, luciferase luminescence, 18-24 h; Potency, µM (top dose mostly 46 µM), most hits filed as inhibitors; 360,000 compounds, 2.1% hits; further: nearly all actives have a fitted effect of over 60% in size
#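 Concentration-response testing used A549 ARE_Fluc cells at 5000 cells/well. Following an 18-24 h compound incubation, viability was read by fluorescence (Ex 405/Em 525) and luciferase output by luminescence.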
# Hits are given with their value; - = inactive; ? = inconclusive; . = no result given; [ ] = dose if it differs, or a comment. Compounds with a hit are over-represented: about 2.3% of the library has one in this group of screens. Unless noted, the call rests on the fitted dose curve; in most records, active means well fitted curve in the direction sought with a large enough effect; inconclusive means small, poorly fitted or top-dose-only effect, or another doubt; inactive means no such curve, though single readings can be large; an effect the other way counts as inactive or inconclusive.
SMILES,Apoferritin bind,A549 tox,mIDH1 inhibitor,Giardia killer,Nrf2 activator,Nrf2 block
COc1ccccc1-c1c(C(F)(F)F)oc2cc(OS(C)(=O)=O)ccc2c1=O,-,-,-,-,-,8.2µM
CO[C@H]1COC(=O)[C@H]2CCCN2C(=O)C/C=C\[C@@H](C)[C@H](OC)COC(=O)[C@@H](OCc2ccccc2)/C=C\[C@@H]1C,-[15.3 µM],.,.,.,.,.
CCC(C)Nc1nc(C)nc2c1oc1ccccc12 (configuration not stated),-,-,-,?,-,20.6µM
CC(=O)Nc1ccc(S(=O)(=O)N2CC3(C)CC2CC(C)(C)C3)cc1 (configuration not stated),-,-,-,-,-,-
CC(C)(C)OC(=O)CNC(=O)c1[nH]cnc1C(=O)NCCCCCNC(=O)OC(C)(C)C,?,-,-,-,-,26µM
CCOc1ccc(-c2cc(CCCC(=O)NCCc3cc(OC)c(OC)c(OC)c3)no2)cc1,-,-,-,.,-,15µM
Cc1ccc(-c2ccc(/C=N\NC(=O)c3cc4c(ccc5ccccc54)o3)o2)cc1[N+](=O)[O-],-,?,-,-,-,23.1µM
O=C(Nc1ccccc1)c1ccccc1NS(=O)(=O)c1ccc(Cl)s1,-,?,-,-,-,18µM
O=C(NCc1ccco1)c1ccccc1NS(=O)(=O)c1ccc(Cl)s1,-,-,-,-,-,?
C=CCN(CC=C)C(=S)NC(=O)c1ccc(OC)cc1,-,-,-,-,-,-
N#Cc1c(N)nc(SCC(=O)OCc2ccccc2)c(C#N)c1-c1ccco1,?,-,-,-,-,-
Cc1ccc(C)c(N2CCN(CCCNC(=O)c3ccc4nc(C(C)C)oc4c3)CC2)c1,?,?,-,.,-,.
Cc1ccc(-c2ccc(S(=O)(=O)Nc3cccnc3)cc2)cc1,-,-,-,-,-,12µM
Cc1cc(=O)oc2cc(NC(=O)c3ccccc3C(=O)O)ccc12,-,-,-,-,-,-
Cn1c(NC(=O)/C=C/c2c(F)cccc2Cl)cc(=O)n(C)c1=O,-,-,-,-,?,-
COc1ccc(CCN(C)C(=O)c2cc(S(=O)(=O)NCc3ccccc3)ccc2C)cc1OC,.,-,-,-,-,16µM
COc1cc(OC)c2ccc(=O)oc2c1C(CCN1CCCC1)c1ccc2c(c1)OCO2 (configuration not stated),-,18.4µM,-,-,-,-
Cc1cc2occ(CC(=O)N(C)CC(=O)Nc3cccc(F)c3)c2cc1C,-,?,-,-,-,25.9µM
CC(=O)c1ccc(N2CCN(c3ncnc4c3c(-c3ccccc3)cn4-c3ccc(Cl)cc3)CC2)cc1,-,-,-,.,-,.
Cn1c(=O)c2c(nc(NCCO)n2CCCc2ccccc2)n(C)c1=O,-,-,-,-,-,21µM
O=C(CO/N=C/c1cccc([N+](=O)[O-])c1)NC1CCCCC1,?,-,-,-,-,-
CCn1c(SCc2nc(-c3ccc(OC)c(OC)c3)no2)nnc1-c1cccs1,-,-,-,-,-,21µM
CC(C)CC(COCc1ccc(Cl)cc1)N1CCN(C(=O)c2ccc(Cl)cc2Cl)CCC1=O (configuration not stated),-,?,-,-,-,21µM
CCc1nnc(NS(=O)(=O)c2ccc(NC(=O)c3ccc([N+](=O)[O-])s3)cc2)s1,.,.,-,.,14.1µM,.
Cc1[nH]c2ccccc2c(=O)c1C(=O)/C=C/c1ccccc1,-,?,-,-,?,18µM
SMILES,Apoferritin bind,A549 tox,mIDH1 inhibitor,Giardia killer,Nrf2 activator,Nrf2 block
C/C(N)=C(/C#N)C(=O)CSc1nnc(SCc2ccc(Cl)cc2)s1,-,-,-,-,-,21µM
O=C(NCCc1ccccc1)c1ccc2c(c1)OCCO2,-,-,-,-81,-,?
CC(=O)c1ccc(OCC(O)CN(C)CCOc2ccc(Br)cc2)cc1 (configuration not stated),-,-,-,-,-,18µM
CCOC(=O)[C@H]1[C@H]2COc3ccc(Cl)cc3[C@@H]2N2C(=O)c3ccc(C)cc3NC(=O)[C@@]12C,.,-,-,?,-,-
Cc1csc2ncnc(NNC(=O)c3ccc(Cl)cc3)c12,-,-,-,-,-,20.6µM
CC[C@H](C)[C@H](NC(=O)[C@H](Cc1ccc(O)cc1)NC(=O)[C@H](Cc1cnc[nH]1)NC(=O)[C@H](CCCNC(=N)N)NC(=O)[C@H](CC(C)C)NC(=O)[C@H](C)NC(=O)[C@@H](N)CO)C(=O)N[C@@H](CC(N)=O)C(=O)N[C@@H](CC(C)C)C(=O)N[C@H](C(=O)N[C@H](C(=O)N[C@@H](CCCNC(=N)N)C(=O)N[C@@H](CCC(N)=O)C(=O)N[C@@H](CCCNC(=N)N)C(=O)N[C@@H](Cc1ccc(O)cc1)C(N)=O)[C@@H](C)O)[C@@H](C)CC,-,.,.,.,.,.
CCN(CCCNC(=O)c1nn(-c2ccc(OC)cc2)c(=O)c2c1c1ccccc1n2C)c1cccc(C)c1,-,-,.,.,-,-
CCN(CC)CCN1C(=O)c2ccccc2NC1c1ccc(OC)c(COc2ccc(NC(C)=O)cc2)c1 (configuration not stated),.,-,.,-,.,-
CC1(C)CC(=O)C/C(=N/NC(=O)c2ccc(-c3ccccc3)cc2)C1,-,-,-,-,-,16µM
Cc1ccc(CN(C(=O)c2ccccc2)c2ccccn2)o1,-,-,-,.,-,-
CCCN(C(=O)c1ccco1)c1nnc(-c2cccc(C)c2)s1,?,-,-,-,10µM,?
O=C(Nc1cc(Cl)ccc1F)c1ccc(-n2cncn2)c([N+](=O)[O-])c1,.,-,-,-,-,?
Nc1nc(NCc2ccccc2Cl)c2[nH]cnc2n1,.,-,.,-,.,?
CCCCN(CCCC)C(=O)c1cc2c(=O)n3ccccc3nc2s1,-,-,-,.,-,-
CCCCC(=O)Nc1ncc(Br)s1,-,-,-,-,-,?
CC(=O)N1CCN(c2ccc(NC(=O)c3ccc(N4CCCC4)c([N+](=O)[O-])c3)cc2Cl)CC1,-,-,-,-,-,23µM
C=Cc1ccc(Cn2c(C(=O)O)c(CNCCc3ccco3)c3ccc(C)cc32)cc1,-,?,-,.,-,-
CC1(C)CC[C@]2(C(=O)n3ccnc3)CC[C@]3(C)[C@H](C(=O)C=C4[C@@]5(C)C=C(C#N)C(=O)C(C)(C)[C@@H]5CC[C@]43C)[C@@H]2C1,.,6.5µM,-,-,1.1µM,5.8µM
CCCN(CCC)S(=O)(=O)c1ccc(C(=O)Nc2nnc(CSC)o2)cc1,-,-,-,-,-,9.2µM
O=c1oc2ccccc2cc1-c1ccc(O)cc1,-,-,-,-,-,-
Brc1ccc(-c2csc(/N=C/N3CCOCC3)n2)cc1,-,-,-,-,-,?
CCOC(=O)N1CCN(C(=O)c2ccc3nc(SCc4ccc(F)cc4)n(C)c3c2)CC1,-,-,-,-,-,16.4µM
CCc1ccc(NC(=O)CC2C(=O)N(c3ccc(OC)cc3)C(=O)N2Cc2ccc(OC)cc2)cc1 (configuration not stated),-,-,?,.,-,-
COc1ccc(Nc2oc(-c3ccc(Cl)cc3)nc2C#N)cc1,-,?,-,-,-,-
CCNc1cccc(S(=O)(=O)N2CCCN(S(=O)(=O)c3ccc4c(c3)OCCO4)CC2)c1,.,-,.,.,.,?
